Activity calls are given as the source filed them. The calls were made as follows: active = hit-call score of the fitted dose curve at least 0.9, where 1 is the maximum; inactive = score below 0.9.
These compounds were tested on DNA damage-inducible transcript 3 (DDIT3), DDIT3 (gene 1649) (assay: LTEA_HepaRG_DDIT3: Life Technologies and Expression Analysis (LTEA) Assay for DNA damage-inducible transcript 3 (DDIT3) using HepaRG (AID 2283488)). Details: mRNA level, 48 h; actives raise or lower the signal.
Summary of the method: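 Differentiated human HepaRG cells in serum-free induction medium were exposed in duplicate for 48 h to 8 concentrations (top 100 uM, half-log steps, 0.5% DMSO). DDIT3 mRNA measured by TaqMan qRT-PCR, normalized to ACTB/GAPDH/POLR2A; bidirectional fit versus DMSO.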

Compound	outcome	AC50
CCCCCCCC1CCC(=O)O1 (stereo not given)	inactive	
OC(CCl)CCl	inactive	
Cn1c(=O)c2[nH]cnc2n(C)c1=O	inactive	
CCN(CC)C(=S)SSC(=S)N(CC)CC	inactive	
C[C@]12C=CC(=O)C=C1CC[C@H]1[C@@H]3C[C@@H](O)[C@](O)(C(=O)CO)[C@@]3(C)C[C@H](O)[C@@]12F	inactive	
Cn1cc[nH]c1=S	inactive	
CC[C@H](C)C(=O)O[C@H]1C[C@H](O)C=C2C=C[C@H](C)[C@H](CC[C@@H](O)C[C@@H](O)CC(=O)O)[C@H]21	inactive	
COc1cc2c(c(OC)c1OC)-c1ccc(OC)c(=O)cc1[C@@H](NC(C)=O)CC2	inactive	
NC(=O)N(O)[C@@H]1COc2cc(OCc3ccccc3)ccc21	inactive	
CCCCCCCCN(C)C	inactive	
O=c1[nH]cnc2c1ncn2[C@H]1CC[C@@H](CO)O1	inactive	
C=CN1CCCC1=O	inactive	
CC1(C)C(=O)N(Cl)C(=O)N1Cl	inactive	
O=C1CN(N=Cc2ccc([N+](=O)[O-])o2)C(=O)N1		80.7 µM (active)
CCCCC(CC)C(=O)OCCOCCOCCOC(=O)C(CC)CCCC (stereo not given)	inactive	
Cc1nc(-c2ccccn2)ncc1C(=O)Nn1cc(C)c2cc(F)ccc21	inactive	
OCc1ccccc1	inactive	
CCCCN1C(=O)[C@@H]([C@H](O)C2CCCCC2)NC(=O)C12CCN(Cc1ccc(Oc3ccc(C(=O)O)cc3)cc1)CC2		3.66 µM (active)
O=C(NO)C1(NS(=O)(=O)c2ccc(Oc3ccc(F)cc3)cc2)CCOCC1		77.8 µM (active)
CCOC(N)=O	inactive	
